Screens (PubChem BioAssay)
Compounds with a hit are over-represented: about 2.9% of the library has one in this group of screens.
B2AR arrestin: agonists driving beta-arrestin recruitment to human beta2-adrenergic receptor; P07550; beta-arrestin recruitment to beta2AR, cell-based reporter; Potency, µM (top dose mostly 46.1 µM), without a hit: at the top dose activation, actives largely listed as activators; 0.02% of 330,000 active; AID 492947;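 also: potency is read from the fitted curve at half-maximal effect; 0% = DMSO controls and full agonism = EC100 isoproterenol or metaproterenol; nearly all actives have a fitted effect of over 65% in size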
IDH1 R132H inh: inhibitors of human mutant IDH1 R132H; Potency, µM (doses to about 76.6 µM), for the others: at the top dose activity change, negative = inhibition, actives largely listed as inhibitors; O75874; IDH1-R132H enzyme, NADPH consumption, diaphorase/resazurin fluorescence; 0.093% of 390,000 active; also: potency is read from the fitted curve at half-maximal effect; % is scaled to controls: 0 for no effect and ±100 for the full control effect; nearly all actives have a fitted effect of over 65% in size
Target sequence (O75874 whole entry R132H, stated change not applied): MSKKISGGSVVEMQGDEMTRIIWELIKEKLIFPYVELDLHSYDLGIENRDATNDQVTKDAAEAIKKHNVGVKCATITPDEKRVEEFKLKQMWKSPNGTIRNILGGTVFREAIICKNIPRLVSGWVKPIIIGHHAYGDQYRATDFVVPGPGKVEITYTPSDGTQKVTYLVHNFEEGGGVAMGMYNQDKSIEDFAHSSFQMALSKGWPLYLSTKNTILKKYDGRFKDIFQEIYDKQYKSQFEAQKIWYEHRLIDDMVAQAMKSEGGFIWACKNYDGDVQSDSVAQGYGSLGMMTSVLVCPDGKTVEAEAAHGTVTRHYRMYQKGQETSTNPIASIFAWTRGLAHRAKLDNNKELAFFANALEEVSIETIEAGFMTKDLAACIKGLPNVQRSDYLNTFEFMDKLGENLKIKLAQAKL
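IDH1-R132H (0.5 ug/mL dispensed) in pH 7.5 Tris buffer was preincubated 30 min with compound, then given a substrate mix of 0.016 mM NADPH and 2 mM alpha-KG for 80 min at room temperature; remaining NADPH was read by diaphorase/resazurin fluorescence.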
DRD3 antagonist: blocks the human D3 dopamine receptor; D3R cells, DiscoveRx beta-arrestin luminescence, antagonist mode; active compounds read low; max response, negative = inhibition, %; 2.5% of 360,000 active; AID 652054; in the data active = max response below about -50%; also: % is scaled to controls: 0 for no effect and ±100 for the full control effect
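Cells plated overnight at 1500 cells/well, then exposed to library compounds with dopamine controls for 90 minutes at 37 degrees C. DiscoveRx reagent added for 30–60 minutes at room temperature; luminescence read, quantitative HTS format.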
DRD3 agonist: activates the human D3 dopamine receptor. P35462. 0.58% of 410,000 active. D3R DiscoveRx beta-arrestin cells, luminescence, 90 min. max activation, %; in the data active = max activation above about 30%; also: 0% is about no effect
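Agonist mode: compounds and dopamine controls were applied to plated cells for 90 min at 37 degrees C after an overnight attachment at 1500 cells/well. Luminescent read-out followed 30 - 60 minutes at room temperature with DiscoveRx detection reagent.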
Integrin act MD: integrin-mediated muscular dystrophy alleviation activation; alpha7betagal myoblasts, beta-gal FDG fluorescence, 48 h; Potency, µM (titrated, usually from 38.3 µM), without a hit: at the top dose activation, hits mostly activators; 0.064% of 350,000 active;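 also: potency is read from the fitted curve at half-maximal effect; 100% = response of the positive control SU9516; nearly all actives have a fitted effect of over 60% in size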
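alpha7betagal+/- myoblasts (passage 13, 250/well) treated 48 h at 37C with compounds at 1:260 dilution of DMSO stock. Lysed, then beta-galactosidase activity read as FDG fluorescence (ex 480/em 540) after 30 min, with pre-read for autofluorescence.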
Active calls of the source: *; ? = inconclusive; · = no result given; ! = not confirmed by another sample; [ ] = dose if it differs, or a comment. Unless noted, calls follow the shape of the dose curve; as a rule, active = well fitted curve in the direction sought with a large enough effect; inconclusive = small, poorly fitted or top-dose-only effect, or another doubt; inactive = no such curve, though single readings can be large; an effect the other way counts as inactive or inconclusive.

SMILES	B2AR arrestin	IDH1 R132H inh	DRD3 antagonist	DRD3 agonist	Integrin act MD
O=C1CCN(Cc2ccc(O)cc2)CCN1[C@H](CO)c1ccccc1	-1%	-9%	-7	9	26%
CCOC(=O)c1cc(NC(=O)c2ccccc2)c(=O)n2c1oc1ccc(Cl)cc12	·	0%	·	1	·
Cc1ccc(NC(=O)c2ccc(CN3CCc4ccccc4C3)cc2)cc1	0%	2%	-85*	-11	8%
COc1ccccc1N1CCN(C(c2cc3cc(C)ccc3[nH]c2=O)c2nnnn2C2CCCC2)CC1 (configuration not stated)	0%	6%	-8	-20	-20%
CC(C)N(C(=O)[C@H]1C[C@H](CC(=O)NCC23CC4CC(CC(C4)C2)C3)C(=O)N2CCc3c([nH]c4ccc(Cl)cc34)[C@]12C)C(C)C	0%	-4%	4	37*	-40%
COc1ccc(CCC(C)NCC2CCCCC2)cc1 (configuration not stated)	?	1%	-70*	-11	10%
COC(c1ccccc1)(c1ccccc1)[C@H](Oc1nc(C)cc(C)n1)C(=O)O	·	·	·	8	·
CCN(CC)CCOC(=O)c1ccc(NC(=O)CCNC(=O)Cn2ccc3ccccc3c2=O)cc1	0%	1%	-64*	0	0%
Cc1ccc(CN2CCN(c3cccc4[nH]ccc34)CC2)cc1	0%	-13%	-82*	30	20%
COc1ccccc1-c1nnc(NC(=O)c2ccc(S(=O)(=O)N(C)C)cc2)o1	0%	-5%	167	1	-10%
CN(C)c1nc(C=C(C#N)C#N)c(Cl)n1-c1ccc(F)cc1	0%	5%	-64*	-19	-63%
CC(CN1CCN(CCOCCO)CC1)CN1c2ccccc2Sc2ccc(Cl)cc21 (configuration not stated)	·	13%	-117*	-7	-63%
CCOc1ccc(S(=O)(=O)N2CCN(c3ccc(Cl)c(Cl)c3)CC2)c2ccccc12	·	-8%	·	-9	·
CCOc1ccc(NC(=O)CSc2ncc3c(n2)-c2ccc(Cl)cc2N(Cc2ccccc2)S3(=O)=O)cc1	·	-17%	·	-8	·
Cc1cccc(N2C(=O)CSC23C(=O)N(CC(=O)NCc2ccccc2Cl)c2ccccc23)c1 (configuration not stated)	·	9%	·	-16	·
O=C(CCC(=O)c1ccc(F)cc1)NN1C(=O)NC2(CCCCC2)C1=O	0%	4%	5	7	-14%
O=C(C1CCN(c2ncnc3c2nc2n3CCCCC2)CC1)N1CCN(c2ccc(F)cc2)CC1	0%	8%	0	48*!	-47%
CCCNC(=S)NCCN1CCCCC1	-1%	2%	-63*	-1	-13%
O=C(Nc1ccn(CCCNC2CCN(Cc3ccccc3)CC2)c(=O)n1)OCc1ccccc1	·	8%	-53*	-12	-58%
COCCn1c(C)cc(C(=O)COC(=O)c2ccc3ncsc3c2)c1C	0%	7%	-55*	7	-54%
O=C(CCNC(=O)Cn1ccc2ccccc2c1=O)NCCN1CCc2ccccc2C1	0%	0%	-52*	-16	-15%
CCOC(=O)c1c(C)[nH]c(C)c1S(=O)(=O)NCC(=O)Nc1cccc(C#N)c1	·	10%	·	-13	·
C=CCNC(=O)C1CC1(c1cccc(C)c1)c1cccc(C)c1 (configuration not stated)	·	2%	11	6	-29%
Cc1ccccc1OCC(O)CN1CCN(CCN2C(=O)c3cccc4cccc(c34)C2=O)CC1 (configuration not stated)	3%	2%	-86*	-18	-23%
CCNC(=O)N1CCN(CCCC(c2ccc(F)cc2)c2ccc(F)cc2)CC1	0%	-2%	-114*	-88	·
SMILES	B2AR arrestin	IDH1 R132H inh	DRD3 antagonist	DRD3 agonist	Integrin act MD
O=C(NCc1ccccc1)c1ccc2c(=O)n(CCCN3CCCC3=O)c(=S)[nH]c2c1	0%	2%	-52*	2	36%
C=CCNC(=S)N/N=C(\C)c1ccccn1	-1%	1%	-90*	-8	-73%[7.66 µM]
COc1ccc(-c2cc(=O)oc3c(C)c(OC(C)C(=O)Nc4ccc(CN5CCOCC5)cc4)ccc23)cc1 (configuration not stated)	3%	0%	4	2	-54%
COC(=O)c1ccccc1NC(=O)CCS(=O)(=O)c1ccc(Br)s1	0%	2%	-52*	1	-27%
NC(=O)CC(NC(=O)c1ccccc1)c1ccc(NC2CCN(Cc3ccccc3)CC2)c([N+](=O)[O-])c1 (configuration not stated)	-1%	-4%	-8	1	-14%
CCOc1ccc(OCC)c(NC(=O)CN2CCN(c3cccc(C)c3C)CC2)c1	0%	5%	-19	7	-12%
CC1CC2=C(C(=O)O1)C(c1ccc(Cl)cc1)Nc1ccccc1N2 (configuration not stated)	0%	-3%	-52*	-4	-4%
CN(Cc1ccccc1)C(=O)CSc1nc2ccsc2c(=O)n1-c1ccc(F)cc1	·	-7%	·	2	·
CCCCOc1ccc(C(=O)NCCN2CCC(n3c(=O)[nH]c4ccccc43)CC2)cc1	·	·	-60*	-11	·
CCc1cccc(OCCN2CCCC2)c1	-1%	-3%	-60*	-34	-2%
CC(C(=O)N1CCc2ccccc21)N1CCc2ccccc2C1 (configuration not stated)	0%	4%	-86*	-7	-56%
COC(=O)C[C@H]1C=C[C@H](NC(=O)Cc2ccccc2)[C@@H](CO)O1	·	·	21	4	·
CNCC(O)COc1cccc(OC)c1 (configuration not stated)	0%	3%	19	6	30%
Cc1ccccc1CSc1nc2cccnc2n1Cc1ccc(C(=O)NCCc2cccs2)cc1	·	0%	·	-16	·
O=C(COc1ccc(F)cc1)Nc1ccccc1OCc1cc(=O)n2ccccc2n1	·	-13%	·	-10	·
Cc1oc2cc3oc(=O)c(CC(=O)N4CCCCC4)c(C)c3cc2c1C	·	-11%	·	9	·
COc1ccccc1NC(=O)CSc1nc2c(oc3ccccc32)c(=O)n1-c1ccccc1F	·	0%	·	9	·
COc1ccc(OCc2cccc(C(=O)NN)c2)cc1	9%	-2%	2	2	-15%
COC(=O)c1c(-c2ccc(OC)cc2)sc2cc(OC)c(OC)cc12	-1%	1%	84	19	-23%
Cc1nc(-c2ccc(NC(=O)C(C)(C)C)cc2)c(-c2ccccc2)o1	0%	3%	21	11	-15%
O=c1c(Cl)c(Cl)cnn1Cc1nnc(-c2ccc(Cl)cc2)o1	-2%	13%	-87*	-18	-65%
CC(C)CCN(C(=O)Cc1ccc(Cl)c(Cl)c1)c1c(N)n(Cc2ccccc2)c(=O)[nH]c1=O	0%	2%	-72*	-14	1%
CCOC(=O)c1c(NC(=O)COc2ncnc3sccc23)sc2c1CCC2	0%	1%	20	35*	-34%
Cc1ccc(SCc2nc(-c3ccc(C(=O)NCC(C)c4ccccc4)cc3)oc2C)cc1 (configuration not stated)	·	6%	·	-14	·
N#CCC(=O)N1CCn2c1nc1ccccc12	0%	1%	49	9	22%
CCc1nnc(NC(=O)c2nc(S(=O)(=O)Cc3ccccc3)ncc2Cl)s1	0%	3%	0	-9	-75%
COC(=O)C1CCN(C(=O)Cc2ccc(C)cc2)CC1	1%	4%	0	2	-7%
